Only some compounds are listed: those with a hit (about 3% of all), similar ones and a draw of the others.
MITF TRPM1 HTS = increases MITF-driven TRPM1 promoter luciferase signal. AID 588334. hit rate 0.75% among 300,000. SK-MEL-5 TRPM1-promoter luciferase, 24 h; % of positive control, neutral wells = 0. activation, % at 12.5 µM;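 active = mean activation of at least 80% with every replicate also reaching 80%; inconclusive = mean reaches 80% but some replicate falls short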
Vif inh = blocks HIV Vif function | hit rate 0.35% among 340,000 | inhibition, % at 7.49 µM | AID 602346 | HEK293T cells, Vif self-association by quenched fluorescence, imaging, 24 h; in the data active = inhibition above about 50%, passing the limit was not always enough; inconclusive = no clear call, values can overlap the other calls; inactive = below about 31%
Wnt bcat act = activates Wnt/beta-catenin signaling in a reporter cell assay | activator, plate reader | activation, % at 9.35 µM | hit rate 1.2% among 300,000 | AID 743398; in the data active = activation above about 30%, passing the limit was not always enough; inconclusive = no clear call, values can overlap the other calls
esBAF inh = blocks esBAF chromatin remodeling in mouse ES cells; Bmi1-luciferase knock-in reporter, 24 h; 100% = twice the neutral-well signal; reporter increase, % at 12.5 µM; hit rate 2% among 350,000; in the data active = activation above about 40%; inconclusive = no clear call, values can overlap the other calls;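 note: a rise in the Bmi1 reporter signal indicates esBAF inhibition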
N-glyco inh = N-linked glycosylation inhibition; hit rate 0.23% among 360,000; reporter increase, % at 12.5 µM; D54 ERlucT glycosylation luciferase reporter, 24 h; percent of 100 nM tunicamycin response;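 active = mean luciferase reporter signal, scaled so untreated is 0 and the glycosylation-blocking control 100, at or above a set limit in every replicate; inconclusive = mean reaches the limit but not every replicate does; inactive = mean below the limit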;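 note: luciferase carries N-glycosylation sites so blocking glycosylation raises the light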
PfHsp90 set2 = inhibits growth of yeast expressing Plasmodium falciparum Hsp90; inhibition, % at 9.4 µM; AID 504621; S. cerevisiae expressing PfHsp90, BacTiter-Glo ATP, 48 h; yeast lacking PDR1 and PDR3 efflux regulators; hit rate 0.32% among 310,000;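 active = every replicate shows inhibition above about 80%, whatever the replicate mean, limit read from the data; inconclusive = mean inhibition reaches the set limit but some replicate falls short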
Numbers stand for hits; – = inactive; ? = inconclusive; · = no result shown.

SMILES	MITF TRPM1 HTS	Vif inh	Wnt bcat act	esBAF inh	N-glyco inh	PfHsp90 set2
Clc1ccc(-c2cc(COc3ccccc3)on2)cc1	–	–	–	51	–	–
C[C@@H]1CN([C@H](C)CO)C(=O)c2cccc(NC(=O)c3cnccn3)c2O[C@H]1CN(C)C(=O)Nc1ccc(F)cc1	·	·	·	–	·	·
CCOC(=O)C1CCCN(C(=O)CSc2nc(C)cc(C)n2)C1 (stereo not given)	–	–	–	–	–	–
Cc1ccccc1NS(=O)(=O)c1ccc2c3c(cccc13)C(=O)N2C	–	–	–	–	42.3	–
CCN(CC(=O)Nc1ccc2c(c1)OCCO2)C(=O)c1ccc(C(F)(F)F)cc1	107	–	–	·	–	·
CCOC(=O)c1ccc(NC(=O)CC2OCCN(CC)C2=O)cc1 (stereo not given)	·	–	–	–	–	?
CN(C)c1ccc(/C=C2\SC(=O)N(CCc3nnc(N)s3)C2=O)cc1	–	96	–	·	–	–
COc1ccc(CC(=O)N/N=C/C=C/c2ccc3c(c2)OCO3)cc1OC	·	–	–	·	–	·
O=C(c1cccs1)N1CCN=C1SCc1ccc(F)cc1	–	–	37	·	–	–
Cn1c(SCC(=O)N2c3ccccc3Sc3ccccc32)nnc1-c1ccco1	–	–	–	–	–	–
O=C(NCCc1ccc(F)cc1)c1cccc(NC(=O)c2ccccc2)c1	–	–	–	65	–	–
CCSc1nnc2c(n1)[nH]c1c(C)cccc12	–	–	·	89	–	–
Cc1cc(C)c2nc(-c3ccccn3)cc(C(=O)N3CCCC3)c2c1	–	–	–	–	–	–
c1ccc2c(c1)ncn2CCCOc1ccc2c(c1)CCC2	·	–	37.7	–	–	–
Cc1noc(C)c1NC(=O)N[C@H]1C=C[C@H](CC(=O)N2CCN(C)CC2)O[C@H]1CO	·	·	·	–	·	·
O=C1CC(c2ccco2)CC(O)=C1C=Nc1ccc(Br)cc1 (stereo not given)	–	–	·	–	–	–
CCN(CC)CCCNc1nc(-c2ccccc2)nc2ccccc12	–	–	–	–	–	–
COc1ccc(C2CC(c3ccc(F)cc3)=NN2c2ccccc2)cc1OC (stereo not given)	·	–	–	–	–	–
Cc1ccc(OCC(=O)NNC(=O)CSC(=S)N2CCCC2)cc1	–	–	–	–	–	·
c1ccc(OCCSc2nc3ccccc3o2)cc1	–	–	·	86.6	–	–
COc1cc(/C=N/NC(=O)c2cc3ccccc3cc2O)ccc1OCCN1CCCCC1	–	–	–	–	–	–
CN(C)CCOc1nc(-c2ccccc2)nc2c1oc1ccccc12	–	–	·	–	114.1	–
O=C(Nc1nc2ccccc2s1)c1cnccn1	–	–	·	–	–	–
CCOC(=O)c1cn(Cc2ccccc2)nn1	–	–	–	·	–	–
O=C(NCc1ccccn1)c1ccc(CNS(=O)(=O)c2cccc(C(F)(F)F)c2)cc1	–	–	–	·	–	–
SMILES	MITF TRPM1 HTS	Vif inh	Wnt bcat act	esBAF inh	N-glyco inh	PfHsp90 set2
COCC#Cc1ccc2c(c1)O[C@H](CN(C)Cc1ccccn1)[C@@H](C)CN([C@@H](C)CO)S2(=O)=O	·	·	·	–	·	·
O=C(Nc1ccc2c(c1)OCO2)c1ccc(Br)c(S(=O)(=O)N2CCCC2)c1	·	–	–	–	–	·
N#Cc1ccccc1OCC(=O)N1N=C(c2cccs2)CC1c1ccco1 (stereo not given)	–	–	–	70.0	–	–
COc1ccc(C2NC(=S)NC3=C2CCCC3=C2SCCS2)cc1 (stereo not given)	–	56	?	–	593	–
CN(C)CCNC(=O)c1cccc2nc3cccc(F)c3nc12	–	–	–	·	–	–
CCOC(=O)N1CCN(C(=O)Cn2ncc3ccccc32)CC1	–	–	–	–	–	–
